Structures are written as SMILES. Inconclusive results are not listed. Entries that show only a call come without a potency. A number with no mark means an inactive call. Calls of active or inactive are those of the source. Calls come from the whole dose curve; as a rule, active = well fitted inhibition curve with a large enough effect; inconclusive = small, poorly fitted or top-dose-only effect; inactive = flat fitted curve, though single readings scatter.
Note: nearly all actives have a fitted effect of over 60% in size.

The subject of one experiment is NIH3T3. Put plainly: Cytotoxic Profiling of Annotated Libraries Using Quantitative High-Throughput Screening (AID 1296008). Note: potency is the fitted concentration of half-maximal effect. The note with it: Five cell lines viability, CellTiter-Glo ATP luminescence, 48-72 h; max response: active compounds read low. The procedure, abridged:
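Cytotoxicity was measured as CellTiter-Glo ATP luminescence, read after 10 min at room temperature. Compound treatment of the cells lasted 48 or 72 hr at 37 degrees Celsius in a qHTS format.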
On the technique in general: ATP-based viability assays read luminescence as a measure of living cells.
`COC1C=C(C)C(O)(CO)C2(C)CCCC(C)(C)C12` (stereo unspecified): the max response was -0.263%. As to `CC(=O)Nc1nc(C)c(-c2nc(N3CCCC(O)C3)no2)s1` (stereo unspecified), the Potency was 18.4 µM (active).

Take `Cc1[nH]c2ccccc2c1CCNCc1ccc(/C=C/C(=O)NO)cc1`: the Potency is 0.366 µM (active).

Regarding `O=C(NO)c1ccc(CC(=O)N(CCO)c2ccccc2)cc1`, the max response was -4.33%. For the compound `C=C1C(=O)O[C@@H]2/C=C(\CO)CC/C=C(\CO)[C@H](OC(C)=O)C(OC(=O)C(C)CC)C12` (stereo partly specified), the max response is -1.91%. Still for that read-out and setting: as for `N#CC(CCCN1CCN(/N=C/c2cccnc2)CC1)(c1ccccc1)c1ccccc1`, the figure is -25.1%; as for `Cc1nc(Nc2ccc(F)cc2)nc(N2CCc3ccccc3C2C)c1C` (stereo unspecified), -20.5%.

Another experiment deals with HACAT. Briefly: qHTS assay to identify novel small-molecules to repurpose for Merkel cell carcinoma treatment (AID 1296009). To be noted: MCC and control cell lines, CellTiter-Glo viability, 72 h; at 44.8 µM (top of the series) unless noted. In outline: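 72 hr, 37 degree celsius; NPC 8-pt / MIPE 11-pt dose response; compound pinned in DMSO; CellTiter-Glo, 10 min RT, luminescence; normalized to no-cell and DMSO controls.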
Regarding `Cc1c(Cl)cccc1S(=O)(=O)Nc1nc(NCCc2ccccc2)nc2c1CN(Cc1ccccc1)CC2`, the call was inactive. Regarding `CCOC(=O)c1ccc(OCCC2CCN(c3ccc(C)nn3)CC2)cc1`, the compound was called inactive. The same measure, in the same setting: the entry for `COC(=O)CC(O)CC(O)/C=C/c1c(C)ccc2c1C(OC(C)=O)CC(C)C2` (stereo unspecified) is “inactive”. Consider `CCN1C(C)(C)CC(Oc2ccc(C(=O)Nc3ccc(NC(=O)Nc4cc(C(C)(C)C)on4)cc3)nc2)CC1(C)C`, for which the outcome was inactive.

`O=C(Nc1nc2ccc([N+](=O)[O-])cc2s1)C1CCCCC1`: the outcome was inactive. Same read-out and setting: the entry for `Cc1onc(-c2ccccc2)c1C(=O)N1CCN(c2ccc([N+](=O)[O-])cc2Cl)CC1` is “inactive”; for `CCC(C)C(=O)O[C@H]1[C@H](O)[C@@]2(COC(C)=O)C(CC1(C)C)C1=CCC3[C@@]4(C)CC[C@H](O[C@@H]5O[C@H](C(=O)O)[C@@H](O)[C@H](O)[C@H]5O)[C@@](C)(CO)C4CC[C@@]3(C)[C@]1(C)C[C@@H]2O` (stereo partly specified) it is “inactive [at 9.27 µM]”. Still for that read-out and setting: the entry for `CN(C)C(CCOc1cccc2ccccc12)c1ccccc1` (stereo unspecified) is “inactive”; for `CC(C)(O)C1CC(=O)C2(C)C(CCC3(C)C(c4ccoc4)OC(=O)C4OC432)C12CCC(=O)OC2` (stereo unspecified) it is “inactive [at 17.4 µM]”.

For `C=C1/C(=C/C=C2\CCC[C@]3(C)[C@@H]([C@H](C)/C=C/[C@@H](C)C(C)C)CC[C@@H]23)C[C@@H](O)C[C@@H]1O`, the outcome was “inactive; activator”. On the same count and under the same terms, as for `Cc1nnc(-c2ccc(-c3ccc(C(=O)Nc4ccc(O)c(N5CCN(C)CC5)c4)cc3)c(C)c2)o1`, the entry is “inactive”; as for `C=C1CC[C@H]2C(=C)CC[C@H]3C(=C)C(=O)O[C@@H]3[C@@H]12`, “inactive”. Same read-out and setting: as for `COc1cc(C(=O)NC(=S)Nc2cccc(NC(=O)c3ccccc3)c2)cc(OC)c1OC`, the entry is “inactive”; as for `COc1ccc(NC(=O)c2ccc(-c3ccc(C(=N)N)cc3C)cc2)cc1N1CCN(C)CC1`, “inactive”. Same read-out and setting: the entry for `CC(C)C[C@@H](C(=O)N[C@@H](Cc1ccc(OCc2ccccc2)cc1)C(=O)NC(C)(C)C)N(C)Cc1ccc(C(C)(C)C)cc1` is “inactive”; for `O=C(NCCCCN1CCN(c2cccc(Cl)c2Cl)CC1)c1cc2ccccc2s1` it is “inactive”; for `Cc1cc(C(=O)Cn2cc(C#N)ccc2=O)c(C)n1Cc1ccccc1` it is “inactive”. With `CCCCCCCOc1cc2c(cc1/C(C)=C/c1ccc(C(=O)O)cc1)C(C)(C)CCS2(=O)=O`, the outcome was inactive. With `CN(C)C(=O)C(=O)c1cn(C)c2cc(Cl)c(C(=O)N3CCC(Cc4ccc(F)cc4)CC3)cc12`, the compound was classed as inactive.

Take `C/C=C/CCC1Cc2cc(O)c(CCCC)c(O)c2C(=O)O1` (stereo unspecified): the compound was classed as inactive.

As for `COC1C=C(C)C(O)(CO)C2(C)CCCC(C)(C)C12` (stereo unspecified), the result was inactive. Still for that read-out and setting: as for `O=C(NO)c1ccc(CC(=O)N(CCO)c2ccccc2)cc1`, the entry is “inactive”. Same read-out and setting: as for `C=C1C(=O)O[C@@H]2/C=C(\CO)CC/C=C(\CO)[C@H](OC(C)=O)C(OC(=O)C(C)CC)C12` (stereo partly specified), the entry is “inactive [at 17.4 µM]”.

On to `Cc1nc(Nc2ccc(F)cc2)nc(N2CCc3ccccc3C2C)c1C` (stereo unspecified), for which the outcome was inactive.

Source of the values: PubChem BioAssay (NCATS).
